# Source: the supplement of paper PMC10849652
# The full data set covers some 7,900 targets. This sample favours those with a hit. About 0.6% of all pairs of compound and target were hits. A number with no mark means an inactive call.
# How the values were obtained:
# Experiment in all cases: log2 fold change, soluble protein after heating vs DMSO (PISA); higher = thermal stabilisation; K562 cells, 10 uM, 30 min; active = over 0.2 and 3.5 SD of the protein, either way, in both replicates (recomputed)
# [1] = compound: CS(=O)(=O)c1ccc(-c2cnc(N)c(C(=O)Nc3ccccc3)n2)cc1
# In short: (§1)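 Values are thermal stability changes relative to control samples and are taken from duplicates. They are stated as log2 fold changes. Before quantification by TMTpro 16plex LC-MS/MS with equalised channel sums, K562 cells at 2×10^6 cells/mL were treated with 10 μM compound for 30 min, heated in aliquots for 3 min across 48°C-58°C, pooled, extracted in PBS with 0.5% NP-40 at 4°C, and centrifuged at 21,000xg for 90 min to give the soluble supernatant.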
# crizotinib = compound: C[C@@H](Oc1cc(-c2cnn(C3CCNCC3)c2)cnc1N)c1c(Cl)ccc(F)c1Cl [crizotinib]
# In short: as §1
# [2] = compound: C[C@@H]1COCCN1C2=NC(=NC(=C2)C3(CC3)S(=O)(=O)C)C4=C5C=CNC5=CC=C4
# In short: as §1
# [3] = compound: C[C@H](C1=CC=C(C=C1)C(=O)NC2=C3C=CNC3=NC=C2)N
# In short: as §1
# duvelisib = compound: C[C@H](Nc1ncnc2nc[nH]c12)c1cc2cccc(Cl)c2c(=O)n1-c1ccccc1 [duvelisib]
# In short: as §1
# gandotinib = compound: Cc1cc(Nc2cc(CN3CCOCC3)c3nc(C)c(Cc4ccc(Cl)cc4F)n3n2)n[nH]1 [gandotinib]
# In short: as §1
# tozasertib = compound: Cc1cc(Nc2cc(N3CCN(C)CC3)nc(Sc3ccc(NC(=O)C4CC4)cc3)n2)n[nH]1 [tozasertib]
# In short: as §1
# [4] = compound: Cc1cc(SCc2sc(-c3ccc(C(F)(F)F)cc3)nc2C)ccc1OCC(=O)O
# In short: as §1
# doramapimod = compound: Cc1ccc(-n2nc(C(C)(C)C)cc2NC(=O)Nc2ccc(OCCN3CCOCC3)c3ccccc23)cc1 [doramapimod]
# In short: as §1
# ispinesib = compound: Cc1ccc(C(=O)N(CCCN)[C@@H](c2nc3cc(Cl)ccc3c(=O)n2Cc2ccccc2)C(C)C)cc1 [ispinesib]
# In short: as §1
# bafetinib = compound: Cc1ccc(NC(=O)c2ccc(CN3CC[C@H](N(C)C)C3)c(C(F)(F)F)c2)cc1Nc1nccc(-c2cncnc2)n1 [bafetinib]
# In short: as §1
# [5] = compound: Cc1cccc(CC(=O)N2CCc3c2ccc(-c2cn(C)c4ncnc(N)c24)c3F)n1
# In short: as §1
# nilotinib = compound: Cc1cn(-c2cc(NC(=O)c3ccc(C)c(Nc4nccc(-c5cccnc5)n4)c3)cc(C(F)(F)F)c2)cn1 [nilotinib]
# In short: as §1
# [6] = compound: Cc1nc(Nc2n[nH]c3c2CN(C(=O)N[C@H](CN(C)C)c2ccccc2)C3(C)C)c2sccc2n1
# In short: as §1
# dasatinib = compound: Cc1nc(Nc2ncc(C(=O)Nc3c(C)cccc3Cl)s2)cc(N2CCN(CCO)CC2)n1 [dasatinib]
# In short: as §1
# [7] = compound: Cc1ncc(-c2ccnc(Nc3ccc(S(C)(=O)=O)cc3)n2)n1C(C)C
# In short: as §1
# [8] = compound: Cn1cc(-c2ccc3c(c2)CCN3C(=O)Cc2cccc(C(F)(F)F)c2)c2c(N)ncnc21
# In short: as §1
# [9] = compound: Cn1cc(-c2ccc3nnc(C(F)(F)c4ccc5ncccc5c4)n3n2)cn1
# In short: as §1
# tipifarnib = compound: Cn1cncc1[C@@](N)(c1ccc(Cl)cc1)c1ccc2c(c1)c(-c1cccc(Cl)c1)cc(=O)n2C [tipifarnib]
# In short: as §1
# mubritinib = compound: FC(F)(F)c1ccc(/C=C/c2nc(COc3ccc(CCCCn4ccnn4)cc3)co2)cc1 [mubritinib]
# In short: as §1
# UniProt Q9UBS8, sequence (Q9UBS8 whole entry, looked up): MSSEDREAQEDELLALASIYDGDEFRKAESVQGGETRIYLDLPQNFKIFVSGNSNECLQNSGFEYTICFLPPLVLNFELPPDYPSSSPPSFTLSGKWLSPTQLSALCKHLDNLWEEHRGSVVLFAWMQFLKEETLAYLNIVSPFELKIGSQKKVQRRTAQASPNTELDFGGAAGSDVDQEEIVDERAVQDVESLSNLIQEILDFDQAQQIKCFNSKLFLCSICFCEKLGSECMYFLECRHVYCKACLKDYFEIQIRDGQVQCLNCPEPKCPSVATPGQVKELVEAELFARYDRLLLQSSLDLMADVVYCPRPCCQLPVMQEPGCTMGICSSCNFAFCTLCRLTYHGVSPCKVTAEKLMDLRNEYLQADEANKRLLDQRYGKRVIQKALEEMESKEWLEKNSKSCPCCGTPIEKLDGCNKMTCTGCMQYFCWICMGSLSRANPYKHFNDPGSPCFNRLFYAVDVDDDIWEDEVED
# UniProt Q8TDY2, sequence (Q8TDY2 whole entry, looked up): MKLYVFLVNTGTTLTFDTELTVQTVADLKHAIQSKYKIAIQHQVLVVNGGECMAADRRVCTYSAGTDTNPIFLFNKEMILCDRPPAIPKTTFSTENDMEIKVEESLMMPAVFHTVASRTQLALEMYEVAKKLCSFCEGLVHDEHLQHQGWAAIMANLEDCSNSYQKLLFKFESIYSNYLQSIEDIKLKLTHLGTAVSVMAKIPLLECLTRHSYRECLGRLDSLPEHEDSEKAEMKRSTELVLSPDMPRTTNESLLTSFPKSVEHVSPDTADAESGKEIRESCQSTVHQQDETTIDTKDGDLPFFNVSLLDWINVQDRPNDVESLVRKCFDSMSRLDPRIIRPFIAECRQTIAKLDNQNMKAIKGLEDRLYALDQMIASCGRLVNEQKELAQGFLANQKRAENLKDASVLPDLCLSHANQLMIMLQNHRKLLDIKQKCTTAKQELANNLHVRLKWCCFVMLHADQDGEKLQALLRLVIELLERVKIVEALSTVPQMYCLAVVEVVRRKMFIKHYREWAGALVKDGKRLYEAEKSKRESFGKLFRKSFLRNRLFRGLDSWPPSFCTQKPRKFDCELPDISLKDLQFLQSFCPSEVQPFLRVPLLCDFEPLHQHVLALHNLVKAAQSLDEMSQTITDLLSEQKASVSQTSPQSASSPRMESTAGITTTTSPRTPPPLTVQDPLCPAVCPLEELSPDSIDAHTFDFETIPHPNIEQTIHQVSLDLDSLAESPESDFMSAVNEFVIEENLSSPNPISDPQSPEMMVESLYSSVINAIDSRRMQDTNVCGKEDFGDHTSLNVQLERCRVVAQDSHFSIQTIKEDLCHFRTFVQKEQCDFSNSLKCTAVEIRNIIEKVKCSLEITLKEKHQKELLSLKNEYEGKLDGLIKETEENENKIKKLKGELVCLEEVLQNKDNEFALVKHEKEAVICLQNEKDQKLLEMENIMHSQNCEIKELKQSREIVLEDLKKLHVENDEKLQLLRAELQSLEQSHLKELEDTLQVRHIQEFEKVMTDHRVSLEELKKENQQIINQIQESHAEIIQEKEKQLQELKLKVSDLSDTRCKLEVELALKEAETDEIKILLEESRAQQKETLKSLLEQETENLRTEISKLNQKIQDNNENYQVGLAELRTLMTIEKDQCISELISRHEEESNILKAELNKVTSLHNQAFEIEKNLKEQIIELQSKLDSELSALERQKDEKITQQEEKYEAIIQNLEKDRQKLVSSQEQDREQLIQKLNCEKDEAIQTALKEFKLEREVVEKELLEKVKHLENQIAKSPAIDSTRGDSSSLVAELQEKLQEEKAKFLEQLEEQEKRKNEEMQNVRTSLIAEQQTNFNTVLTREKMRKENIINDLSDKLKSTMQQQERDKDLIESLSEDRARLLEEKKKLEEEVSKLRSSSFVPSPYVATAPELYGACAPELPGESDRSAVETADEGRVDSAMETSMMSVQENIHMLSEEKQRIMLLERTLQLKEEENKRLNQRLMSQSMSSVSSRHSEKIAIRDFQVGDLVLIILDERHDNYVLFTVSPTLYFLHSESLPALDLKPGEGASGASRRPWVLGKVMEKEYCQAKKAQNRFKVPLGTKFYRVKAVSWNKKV
# UniProt Q15758, sequence (Q15758 whole entry, looked up): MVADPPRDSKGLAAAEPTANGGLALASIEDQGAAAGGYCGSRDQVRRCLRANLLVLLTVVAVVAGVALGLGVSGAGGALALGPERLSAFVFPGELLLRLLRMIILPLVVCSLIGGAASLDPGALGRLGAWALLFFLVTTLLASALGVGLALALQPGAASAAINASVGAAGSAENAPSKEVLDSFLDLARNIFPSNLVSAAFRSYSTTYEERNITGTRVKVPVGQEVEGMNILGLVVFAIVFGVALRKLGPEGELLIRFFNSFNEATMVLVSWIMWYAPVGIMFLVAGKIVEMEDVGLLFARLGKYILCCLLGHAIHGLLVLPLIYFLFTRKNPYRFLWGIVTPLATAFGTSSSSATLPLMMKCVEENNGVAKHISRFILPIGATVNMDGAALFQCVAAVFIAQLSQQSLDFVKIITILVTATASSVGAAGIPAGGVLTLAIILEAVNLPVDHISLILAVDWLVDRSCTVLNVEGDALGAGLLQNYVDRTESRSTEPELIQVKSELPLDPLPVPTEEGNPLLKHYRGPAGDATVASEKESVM
# UniProt Q9BUV8, sequence (Q9BUV8 whole entry, looked up): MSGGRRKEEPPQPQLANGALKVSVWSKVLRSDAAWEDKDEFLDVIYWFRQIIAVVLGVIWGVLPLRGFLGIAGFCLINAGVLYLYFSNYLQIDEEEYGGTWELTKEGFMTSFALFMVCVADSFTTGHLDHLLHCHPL
# UniProt Q9BVS4, sequence (Q9BVS4 whole entry, looked up): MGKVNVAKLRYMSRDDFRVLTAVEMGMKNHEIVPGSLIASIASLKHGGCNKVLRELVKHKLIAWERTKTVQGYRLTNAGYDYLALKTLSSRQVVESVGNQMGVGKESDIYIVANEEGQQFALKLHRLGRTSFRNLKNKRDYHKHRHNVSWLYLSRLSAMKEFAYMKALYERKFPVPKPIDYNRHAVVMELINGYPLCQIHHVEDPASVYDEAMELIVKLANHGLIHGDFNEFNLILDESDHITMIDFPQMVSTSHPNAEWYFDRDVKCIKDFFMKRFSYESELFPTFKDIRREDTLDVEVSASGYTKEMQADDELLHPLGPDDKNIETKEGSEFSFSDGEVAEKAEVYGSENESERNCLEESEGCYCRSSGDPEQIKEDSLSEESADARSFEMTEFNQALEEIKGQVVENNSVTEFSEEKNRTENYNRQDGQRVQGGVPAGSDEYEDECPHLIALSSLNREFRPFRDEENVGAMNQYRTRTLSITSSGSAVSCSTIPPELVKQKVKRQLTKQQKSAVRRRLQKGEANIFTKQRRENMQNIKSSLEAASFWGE
# UniProt Q9P2N5, sequence (Q9P2N5 whole entry, looked up): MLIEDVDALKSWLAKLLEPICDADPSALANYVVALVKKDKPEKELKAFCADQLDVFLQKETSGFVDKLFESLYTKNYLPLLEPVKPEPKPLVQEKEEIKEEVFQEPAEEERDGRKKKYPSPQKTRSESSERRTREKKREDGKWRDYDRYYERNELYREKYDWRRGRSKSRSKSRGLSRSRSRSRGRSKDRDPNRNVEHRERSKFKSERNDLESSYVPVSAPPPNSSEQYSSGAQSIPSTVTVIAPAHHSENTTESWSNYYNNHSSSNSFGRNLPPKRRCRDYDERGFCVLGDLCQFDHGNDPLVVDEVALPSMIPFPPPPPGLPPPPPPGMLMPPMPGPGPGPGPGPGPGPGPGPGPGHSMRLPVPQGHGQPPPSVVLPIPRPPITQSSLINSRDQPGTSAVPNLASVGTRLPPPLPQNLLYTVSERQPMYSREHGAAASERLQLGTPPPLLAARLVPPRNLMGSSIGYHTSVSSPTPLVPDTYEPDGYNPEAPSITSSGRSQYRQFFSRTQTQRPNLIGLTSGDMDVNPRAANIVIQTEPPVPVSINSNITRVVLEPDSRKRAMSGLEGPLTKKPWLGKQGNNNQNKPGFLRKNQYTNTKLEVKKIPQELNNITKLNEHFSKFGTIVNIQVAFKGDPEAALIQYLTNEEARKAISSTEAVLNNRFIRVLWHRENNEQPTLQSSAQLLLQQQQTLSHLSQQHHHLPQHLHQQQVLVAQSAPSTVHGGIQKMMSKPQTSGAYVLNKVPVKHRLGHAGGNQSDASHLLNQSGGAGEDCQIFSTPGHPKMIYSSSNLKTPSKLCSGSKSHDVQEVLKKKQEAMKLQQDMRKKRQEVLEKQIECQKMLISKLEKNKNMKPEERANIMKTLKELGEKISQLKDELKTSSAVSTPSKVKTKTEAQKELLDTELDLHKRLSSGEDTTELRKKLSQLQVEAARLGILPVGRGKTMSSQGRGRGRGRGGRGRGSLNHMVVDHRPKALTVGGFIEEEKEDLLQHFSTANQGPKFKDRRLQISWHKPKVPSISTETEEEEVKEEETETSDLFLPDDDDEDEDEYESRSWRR
# UniProt Q9UKM9, sequence (Q9UKM9 whole entry, looked up): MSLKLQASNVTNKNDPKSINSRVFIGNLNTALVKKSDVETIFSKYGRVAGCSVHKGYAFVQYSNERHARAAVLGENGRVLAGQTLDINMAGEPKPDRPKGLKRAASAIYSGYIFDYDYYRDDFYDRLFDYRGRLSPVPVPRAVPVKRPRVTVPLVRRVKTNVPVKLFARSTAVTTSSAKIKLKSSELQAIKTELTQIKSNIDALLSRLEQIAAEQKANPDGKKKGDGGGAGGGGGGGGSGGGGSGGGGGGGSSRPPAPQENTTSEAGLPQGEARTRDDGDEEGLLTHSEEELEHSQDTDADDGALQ
# UniProt P40938, sequence (P40938 whole entry, looked up): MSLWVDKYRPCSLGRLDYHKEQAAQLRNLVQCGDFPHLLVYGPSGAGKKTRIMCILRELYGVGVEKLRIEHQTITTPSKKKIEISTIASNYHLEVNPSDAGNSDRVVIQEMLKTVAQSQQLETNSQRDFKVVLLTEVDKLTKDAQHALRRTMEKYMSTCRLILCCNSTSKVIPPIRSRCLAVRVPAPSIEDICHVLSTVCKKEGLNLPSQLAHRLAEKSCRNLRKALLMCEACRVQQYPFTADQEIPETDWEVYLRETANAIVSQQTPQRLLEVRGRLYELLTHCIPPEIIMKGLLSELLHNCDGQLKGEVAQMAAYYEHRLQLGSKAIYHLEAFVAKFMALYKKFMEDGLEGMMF
Target,log2 fold change [1],log2 fold change (crizotinib),log2 fold change [2],log2 fold change [3],log2 fold change (duvelisib),log2 fold change (gandotinib),log2 fold change (tozasertib),log2 fold change [4],log2 fold change (doramapimod),log2 fold change (ispinesib),log2 fold change (bafetinib),log2 fold change [5],log2 fold change (nilotinib),log2 fold change [6],log2 fold change (dasatinib),log2 fold change [7],log2 fold change [8],log2 fold change [9],log2 fold change (tipifarnib),log2 fold change (mubritinib)
SLC1A5 (UniProt Q15758),0.026,0.13,0.072,-0.186,0.044,-0.105,-0.064,-0.091,-0.007,0.167,0.041,0.004,0.067,0.023,0.023,0.014,0.035,-0.032,0.026,0.052
RIOK2 (UniProt Q9BVS4),0.059,-0.057,-0.167,0.189,-0.037,0.263,-0.001,0.053,0.084,-0.019,0.27,0.003,0.094,0.202,0.013,0.231,-0.041,-0.067,-0.003,0.014
RCC1 isoform 2 (UniProt P18754),0.418 (active),-0.032,0.13,-0.04,0.158,-0.1,-0.002,0.154,-0.008,-0.007,0.013,0.002,0.069,-0.137,-0.159,0,0.139,-0.004,-0.112,0.296
RPTOR (UniProt Q8N122),0.012,-0.188,-0.031,0.033,0.045,-0.115,0,0.01,-0.009,-0.114,-0.005,0.034,-0.085,-0.103,-0.103,-0.045,-0.107,0.009,-0.062,0.033
RNF14 (UniProt Q9UBS8),0.034,0.014,0.081,-0.053,0.031,0.001,0.058,0.041,-0.025,-0.032,-0.033,0.05,-0.002,-0.07,-0.136,-0.048,-0.017,0.033,-0.05,0.017
RPS18 (UniProt P62269),-0.022,0.033,-0.244,0.222,-0.076,0.129,0.016,-0.002,0.105,-0.074,0.214,-0.015,-0.001,0.198,0.069,-0.054,-0.088,-0.001,0.031,-0.022
RAB5IF isoform 5 (UniProt Q9BUV8),-0.036,-0.094,0.076,-0.007,0.078,0.04,-0.156,-0.002,0.025,0.157,0.034,-0.01,-0.042,-0.011,0.062,-0.051,-0.054,0,-0.013,0.079
RB1CC1 (UniProt Q8TDY2),0.062,0.041,-0.006,0.033,-0.006,0.132,-0.013,0.011,0.037,-0.02,-0.037,0.014,0.009,0.078,-0.103,-0.012,0.029,0.017,-0.069,0.026
RPS6KA1 isoform 2 (UniProt Q15418),0,-0.259,0.138,-0.066,0.03,-0.199,0.002,0.066,-0.026,0.021,-0.051,0.081,-0.002,-0.569 (active),-0.281,-0.044,-0.019,0,-0.056,0.041
SCPEP1 (UniProt Q9HB40),-0.03,-0.254 (active),-0.041,-0.028,0.083,0.127,-0.03,0.032,-0.032,-0.163,-0.499 (active),-0.013,0.028,-0.006,-0.007,-0.004,0.023,0.034,0.026,0.04
RALY (UniProt Q9UKM9),-0.149,-0.068,-0.138,0.316,-0.161,0.098,0.051,0.043,0.01,-0.082,0.077,-0.069,-0.029,0.051,0.249,-0.151,-0.596,-0.011,-0.118,-0.257
RBM27 (UniProt Q9P2N5),0.006,0.021,0.026,-0.174,0.001,-0.019,0.027,0.09,-0.035,-0.122,0.007,0.078,0.019,-0.91 (active),-0.07,-0.07,0.053,0.041,-0.005,0.023
RNF167 (UniProt Q9H6Y7),0.087,-0.133,-0.097,0.082,-0.026,-0.045,0.027,0.018,-0.056,-0.668 (active),-0.049,-0.012,0.049,-0.014,0.039,0.025,-0.068,0.032,0.008,0.001
RHOXF2 (UniProt Q9BQY4),0.027,0.001,0.073,0.018,0.04,-0.045,-0.029,-0.092,0.008,0.009,-0.05,-0.215 (active),0.009,-0.007,0.053,-0.058,0.008,-0.035,0.048,0.06
RFC3 (UniProt P40938),0.029,0.016,0.163,0.071,0.032,-0.042,-0.004,0.061,-0.005,0.067,-0.035,0.049,-0.016,-0.017,-0.032,-0.011,0.053,-0.01,-0.051,0.045
SENP6 (UniProt Q9GZR1),-0.016,-0.015,-0.134,-0.002,0.024,-0.056,0.02,-0.046,0.006,-0.046,0.015,-0.015,0.007,-0.038,-0.028,0.063,0.046,-0.013,0.025,0.053
